Measured values published in the supplement of paper PMC6555819.

test system: VDR:RXRa (NR concentration 270 nM, RXRa partner concentration 90 nM); experiment: PBM binding z-score (relative to random genomic background probes); higher = stronger binding; sequences stand for … in GC…GCGATTGACAGCGTAGAATGAAGG
Procedure: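 Protein-binding microarray (Agilent 4x180K custom design, double-stranded 60-nt probes: 5' GC cap, 34-nt variable region, 24-nt constant primer region; full probe sequence given). Purified or IVT nuclear receptor:RXRα heterodimers (3:1 NR:RXRα, mostly 270:90 nM) or homodimers were incubated for 1 h in PBS with 2% milk and no ligand, then detected with Alexa488 antibodies. Fluorescence from o1-orientation probes (~5 replicates averaged) was converted to z-scores against 500 random hg19 background probes. Variable regions are seed direct-repeat (DR0–DR5) sites, all their single-nucleotide variants and half-site ablations.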

Row | Sequence | PBM binding z-score
1 | GGAACGAGGTCAAGTTGATAGCAGAGTTTGATGG | 5.84
2 | CAAACTAGGTCACAGTGGTCAAAGTCCGTGCGTA | 4.36
3 | CCAGACAGGTGAGAAGGTAACTCAGCCTCGATTA | 0.116
4 | TCTAGTTGGTCACGGAGGACACACACGACGGGTA | 2.67
5 | GCTTAAGGGTCAAAGGTTATAGCATGAATAGAAT | 6.45
6 | CTATGTGGGTTAAGGGGGTCATTCAGTTTGAAAG | 7.5
7 | GCTGCTAGTTCAACTGATGGTCAGCTAAAGCTCG | 0.168
8 | CGTCCAAGGTCATTGGAGGTCAGTGAAGACAGAT | 7.03
9 | CGTCCAAGGTCATATGAGGTCAGTGAAGACAGAT | 7.19
10 | AGAATGGGGTTATACGTAGATCAGGGAAGAAAGT | 3.03
11 | TCTCGGAGGACACTAAAGGTCAGAGCTCGACATC | 3.2
12 | CGAACTAGGTCAAAGGACATTGAAAGGCGACGTA | 1.88
13 | TAGCCTAGGTCATGGGCCAGTGTACCACGCGAAC | 2.18
14 | CGAACTAGGTCGAGGACAGTGAATCTCCGCACGC | 0.0505
15 | TAGCCTAGGTCATTCAGGGGCAAGTATAGAAAGC | 5.23
16 | CGTCCGAGGTCAAGGTCAGTGAAAGAGACTCGAA | 5.48
17 | CGTCCAAAGTCAAAGGTCAGTGAAGAGATGACGG | 3.16
18 | TCTTGTAGATCAATAGAAGTTAAGAAAGTGCGCT | 0.744
19 | CAAACTAGGTCACAAAAGGTCAAAGTCGAATGAC | 6.51
20 | AATACAGGGTCATCGTAGGTCAGAGTACGCACAG | 6.2

Row | Sequence | PBM binding z-score
21 | AGAATGAGATTACCAAAGATCAGGGAAACGCTTG | -0.0977
22 | TAGCCTAGGTCATTCAGGGGCCAGCATAGAAAGC | 2.97
23 | AGAATGAGGTTACTAAAGATCAGGGAAACGCTTG | 0.79
24 | CCTGCTAGGTCATGGTCAGCGAATCTACAGTATG | 1.5
25 | ATATGTAGGTTACATCCGGGTCATCCAGGCTATG | 4.14
26 | GCATATAGGTAATACAAGGTCAAAGTCCGATTGT | 4.39
27 | ATCGAAAGGTCCAAGGTGAGTATACCCACCCGAA | 0.423
28 | AGTCAAAGTGCATCTAGGTAACGTAAGATATGCT | 0.567
29 | CCTACTGGGCCATTCAGAGGTCAATGATCATATG | 3.4
30 | TCTAGTTGGTCACGGAGGTCACAAACGACGGGTA | 5.62
31 | CCTTACGGGTCACGAGGTTGTAGCACGACGAGCG | 5.26
32 | TCTCGGAGGACACAAAGGTCAGAGCTTTCCAGAG | 3.68
33 | CTATGTAGGTTAAGGGAGTCATTCAGTTTGAAAG | 1.94
34 | GCTGCTAGGTCAACTGATGGTCATCTAAAGCTCG | 2.28
35 | GCTAGTTGGTCAGTAAAATGTCACACACCGGTCG | -0.0389
36 | CCTACTGGGCCAAAAAGGTCATTGATGCCGATAA | 4.83
37 | GATATAGGGTCAGCTAGAGGCCAGAGTATGGAAA | 3.42
38 | GCTGCTAGGTCAACTGATGGTCACCTAAAGCTCG | 2.05
39 | AGTCAAAGTTGAGGACGAGGTAACGTAAAGCACG | 0.263
40 | ATCGAAAGGTCGAAGGTGCGTATACCCACCCGAA | 2.58
